In PMC4336329 (PLoS ONE, 2015):
Out of some 310,000 compounds screened, about 14,000 (4.5%) showed an effect of 50% or more. The effect is printed as a negative number. The sample as a whole holds a higher share of strong results than the screen did.

Biological target: human ether-à-go-go-related gene (hERG) potassium channel (human, UniProt Q12809)
Assay: primary screen, population patch clamp on CHO cells stably expressing hERG; higher = less effect of the substance
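Note: peak tail current of the secondary pulse compared with the same well before compound.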

human ether-à-go-go-related gene (hERG) potassium channel, sequence (Q12809 whole entry, looked up): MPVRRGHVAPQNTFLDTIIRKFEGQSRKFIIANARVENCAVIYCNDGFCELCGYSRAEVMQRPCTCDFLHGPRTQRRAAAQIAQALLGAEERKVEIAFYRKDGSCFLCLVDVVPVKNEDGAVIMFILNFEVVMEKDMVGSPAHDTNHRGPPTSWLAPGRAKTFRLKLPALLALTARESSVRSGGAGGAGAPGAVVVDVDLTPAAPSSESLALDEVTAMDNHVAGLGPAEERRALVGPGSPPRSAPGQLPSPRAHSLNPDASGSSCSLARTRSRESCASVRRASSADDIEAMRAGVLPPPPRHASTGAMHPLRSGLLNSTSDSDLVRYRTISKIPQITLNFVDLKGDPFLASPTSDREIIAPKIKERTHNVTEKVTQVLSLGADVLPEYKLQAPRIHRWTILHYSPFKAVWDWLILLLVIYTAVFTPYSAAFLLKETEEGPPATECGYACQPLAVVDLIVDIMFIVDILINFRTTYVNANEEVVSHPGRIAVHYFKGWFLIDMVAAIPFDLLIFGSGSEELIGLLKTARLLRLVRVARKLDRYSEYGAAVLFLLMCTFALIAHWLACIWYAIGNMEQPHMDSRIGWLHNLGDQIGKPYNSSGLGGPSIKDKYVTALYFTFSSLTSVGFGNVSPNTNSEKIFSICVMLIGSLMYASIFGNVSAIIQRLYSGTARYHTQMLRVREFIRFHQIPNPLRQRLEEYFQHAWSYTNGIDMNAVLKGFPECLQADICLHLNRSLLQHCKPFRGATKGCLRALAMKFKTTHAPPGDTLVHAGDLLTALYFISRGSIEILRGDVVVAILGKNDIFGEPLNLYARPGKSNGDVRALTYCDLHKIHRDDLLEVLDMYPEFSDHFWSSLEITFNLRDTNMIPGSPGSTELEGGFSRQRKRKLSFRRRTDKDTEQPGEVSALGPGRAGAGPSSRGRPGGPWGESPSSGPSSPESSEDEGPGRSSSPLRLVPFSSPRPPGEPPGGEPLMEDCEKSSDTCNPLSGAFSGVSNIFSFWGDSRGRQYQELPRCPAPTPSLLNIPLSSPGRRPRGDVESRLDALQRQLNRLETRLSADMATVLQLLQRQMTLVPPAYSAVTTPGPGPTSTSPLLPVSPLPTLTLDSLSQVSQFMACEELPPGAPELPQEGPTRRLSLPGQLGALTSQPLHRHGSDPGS

Row | SMILES | hERG current change (%, negative = inhibition) at 10uM [%]
1 | CC(CN1CCCCC1)c1ccccc1.O=C(O)C(=O)O (stereo not drawn) | 13.1
2 | O=C(Nc1ccc2c(c1)OCO2)c1cnn2c1NC(c1ccco1)CC2C(F)(F)F (stereo not drawn) | -4.57
3 | O=C(CSc1cccc[n+]1[O-])c1cc2ccccc2o1 | -4.46
4 | O=C(Nc1ccccc1C(=O)OCC(=O)N1CCc2ccccc2C1)c1ccco1 | -30.9
5 | CN(C)CC1CCCCC1OC(=O)c1ccc(Cl)cc1 (stereo not drawn) | -28.5
6 | Cc1ccc(C(=O)N2CCCC(Nc3ccc(C)c(C)c3)C2)c(=O)[nH]1 (stereo not drawn) | -50.3
7 | NC(=O)Cn1cc(C(=O)c2ccccc2F)c2ccccc21 | 25.1
8 | C[N+](C)(C)CCN1C(=O)CSC1=O.[I-] | 10.3
9 | C=CCn1c(SCC(=O)Nc2ccccc2F)nc2ccccc2c1=O | 5.56
10 | COC(=O)c1cn(C)c2ccc(S(=O)(=O)N3CC(C)CC(C)C3)cc2c1=O (stereo not drawn) | -5.76
11 | O=C(c1ccco1)N1CCN(Cc2c(Cl)cccc2Cl)CC1 | -8.42
12 | CCOC(=O)C1CCCN(C(=O)c2cccc(N3C(=O)c4ccccc4C3=O)c2)C1 (stereo not drawn) | -18.4
13 | CCOc1ccc(C(CCc2ccccc2)NC(=O)c2ccccc2)cc1OCC (stereo not drawn) | -19.1
14 | Cc1ccc(C(=O)O/N=C(\c2ccccc2)c2cccnc2)cc1 | -18.7
15 | CCOc1cc(CNCCCN2CCOCC2)cc(Br)c1OCC(=O)Nc1cccc(C(F)(F)F)c1.Cl | -70.3
16 | COc1ccc(Cl)cc1NC(=O)C1CCCN(c2ncnc3c2nc2n3CCCCC2)C1 (stereo not drawn) | -37.6
17 | O=C(O)CCCC(=O)Nc1ccc(Oc2cccc(C(F)(F)F)c2)nc1 | 19.4
18 | CS(=O)(=O)N1CCC(Oc2cccc(C(=O)NCCCC3CCCC3)c2)CC1 | -30.3
19 | Cc1ccc(N2CCN(C(=O)c3cccs3)CC2)cc1C | 2.97
20 | c1ccc2c(c1)CCN(c1nc(CN3CCOCC3)nc3sc4c(c13)CCCC4)C2 | -60.2
21 | Cc1cc2nnc(SCC(=O)NCc3cccs3)n2c(N)n1 | -8.37
22 | O=C(Nc1ccccc1N1CCCCC1)c1ccccc1F | -14.5
23 | Cn1c(SCC(=O)Nc2ccc(F)cc2)nnc1-c1cccnc1 | -11.5

Row | SMILES | hERG current change (%, negative = inhibition) at 10uM [%]
24 | Cc1noc(C)c1C(=O)NCCc1ccc(S(N)(=O)=O)cc1 | -23.7
25 | CN(C)c1cccc(C(=O)N2CCCC(C(=O)c3cc(F)ccc3F)C2)c1 (stereo not drawn) | 0.21
26 | Cc1ccc(NC(=O)c2cccc(S(=O)(=O)NCc3ccccc3)c2)nc1 | -50.7
27 | COC(=O)c1ccc(C(C(=O)NCc2ccccc2)N(Cc2ccco2)C(=O)c2cnccn2)cc1 (stereo not drawn) | -25.4
28 | COc1ccc(/C=N\Nc2ncc(F)c(N3CCOCC3)n2)cc1OC | -31.1
29 | CCc1ccccc1NC(=S)N(CCCN1CCOCC1)Cc1ccccn1 | -25.8
30 | Br.CCCCCCCCOC(=O)c1c(CSC(=N)N)n(C)c2cc(Br)c(OC(C)=O)cc12 | -22.8
31 | CCCCNC(=S)N/N=C1\CCCCc2ccccc21 | -64.4
32 | CCSC1=C(C#N)C(c2cccc(O)c2)CC(=O)N1 (stereo not drawn) | 2.7
33 | COc1ccc(/C=C(\NC(=O)/C=C/c2ccco2)C(=O)NCCc2nc3ccccc3[nH]2)cc1 | -56.6
34 | CC1Sc2ccc(S(=O)(=O)NCc3ccccc3)cc2NC1=O (stereo not drawn) | 1.74
35 | O=C(CCc1nc2sc3c(c2c(=O)[nH]1)CCCC3)N1CCN(c2ccccc2)CC1 | 2.7
36 | CCCCn1c(N)c(N(C)C(=O)c2ccc(-n3cccn3)cc2)c(=O)[nH]c1=O | 0.138
37 | COc1cc(NC(=O)c2ccccc2Cl)c(OC)cc1NC(=O)CN1CCOCC1 | -3.34
38 | Cc1ccc(S(=O)(=O)N(CCC(=O)O)c2ccccc2)cc1 | -10.5
39 | Cn1cc(CN2CCCC(CNS(=O)(=O)c3cccc4cccnc34)C2)cn1 (stereo not drawn) | 5.77
40 | CC(C)NC(=O)CN1CCC(c2nc3ccccc3[nH]2)CC1 | -8.64
41 | O=C(Nc1ccc(CN2CCOCC2)cc1)c1ccc(-c2cccc([N+](=O)[O-])c2)o1 | -48.3
42 | CCCCN(C)CCNC(=O)CCn1nc(-c2ccc(Cl)cc2)ccc1=O | -67.1
43 | Cc1ccnc2nc(C(=O)OCCOc3cccc(Br)c3)nn12 | -27.9
44 | Cc1ccc(-c2noc(CSc3nnc(-c4ccncc4)n3-c3ccc(C)cc3)n2)cc1 | -42.9
45 | Cn1c(=O)n(C)c2cc(C(=O)c3ccccc3)ccc21 | -1.74
